Source: PubChem
CtBP-E1A inh – CtBP/E1A binding inhibition. AlphaScreen GST-E1A/His-CtBP binding, 1536-well; hits give low values. activity change, % (concentration not given with the values). 0.49% of 340,000 active; in the data active = activity change below about -65%; inconclusive = mostly about -30% to -63%; note: % is set by controls: 0 for no effect and ±100 for the full control effect
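Steps: dispense buffer (Tris pH 8.0, NaCl 300 mM, TCEP 1 mM, BSA, Tween 20); add 5X protein mix (GST-E1A, His-CtBP, 125 nM each); pin 23 nL compound; 2 h at 37 °C, dark; add 5X beads (50 ug/mL); 1 h; read.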
BAZ2B block – inhibitors of human BAZ2B bromodomain | Potency, µM (highest dose often 114 µM), for inactives: at the highest dose activity change, negative = inhibition, actives largely listed as inhibitors | Q9UIF8 | 4.4% of 360,000 active | AlphaScreen BAZ2B-H3K14Ac peptide displacement | AID 504333; note: potency is the fitted concentration of half-maximal effect; % is set by controls: 0 for no effect and ±100 for the full control effect; nearly all actives have a fitted effect of over 60% in size
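AlphaScreen displacement: compounds (up to 110uM) incubated 30 min at room temperature with a preformed 50 nM BAZ2B/50 nM biotinylated H3K14Ac peptide complex in PBS pH 7.4 with Tween-20. Donor and acceptor beads at 10 ug/mL final added, 20 min light-protected before reading.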
HP1b binding inh – HP1-beta chromodomain-methylated histone interaction inhibition; P83916; AlphaScreen HP1-beta / biotin-H3K9me3 peptide binding; Potency, µM (series often up to 114 µM), for inactives: at the top dose activity change, negative = inhibition, hits mostly inhibitors; 0.56% of 390,000 active; AID 540317; note: potency is the fitted concentration of half-maximal effect; nearly all actives have a fitted effect of over 70% in size
Target sequence (P83916 whole entry, looked up): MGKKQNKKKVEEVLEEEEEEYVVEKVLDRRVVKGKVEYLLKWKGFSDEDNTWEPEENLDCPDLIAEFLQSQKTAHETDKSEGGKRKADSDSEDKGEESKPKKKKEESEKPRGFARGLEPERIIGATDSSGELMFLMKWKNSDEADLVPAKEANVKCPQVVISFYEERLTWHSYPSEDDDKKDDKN
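Compound inhibition of the preformed complex between 50 nM HP1-beta and 50 nM biotinylated H3K9me3 peptide was read by AlphaScreen. Buffer was PBS pH 7.4 with 0.01% Tween-20. Incubations ran 30 min at room temperature, with 10 ug/mL donor/acceptor beads.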
G9a inh – inhibitors of human histone lysine methyltransferase G9a | Q96KQ7 | G9a H3K9 monomethylation, AlphaScreen, 2 h | Potency, µM (top dose mostly 102 µM), for inactives: at the highest dose activity, negative = inhibition, usual class: inhibitors | 8.8% of 350,000 active; note: potency is the fitted concentration of half-maximal effect; % is set by controls: 0 for no effect and ±100 for the full control effect; nearly all actives have a fitted effect of over 75% in size
Target sequence (Q96KQ7 913-1193 limits assumed): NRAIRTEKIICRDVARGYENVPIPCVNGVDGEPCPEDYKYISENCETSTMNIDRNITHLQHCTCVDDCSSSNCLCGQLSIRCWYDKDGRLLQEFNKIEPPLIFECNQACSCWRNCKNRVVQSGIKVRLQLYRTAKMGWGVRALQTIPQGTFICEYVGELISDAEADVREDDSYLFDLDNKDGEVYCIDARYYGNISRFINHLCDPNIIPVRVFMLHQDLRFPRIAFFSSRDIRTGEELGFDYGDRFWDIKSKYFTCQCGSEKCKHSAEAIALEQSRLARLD
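Readings reflect AlphaScreen signal from monomethyl-H3K9 antibody detection. HMT at 20 nM; substrate b-H3K9 500 nM; cofactor SAM 20 uM; 2 h RT reaction; compounds tested as titrations in qHTS with 15 min preincubation.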
Six1-Eya2 blk – inhibitors of human Six1/Eya2 interaction. AlphaScreen GST-Six1/His-Eya2 binding, biochemical; hits give low values. Q15475+O00167. 0.56% of 360,000 active. activity change, % (no concentration beside the values). AID 651725; in the data active = activity change below about -65%; inconclusive = mostly about -30% to -63%; note: % is set by controls: 0 for no effect and ±100 for the full control effect
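GST-Six1 + His-Eya2 (5X stock: 250/500 nM); Tris pH 8.0, 300 mM NaCl, 0.05% BSA, 0.02% Tween 20; GSH donor/Ni acceptor beads; 1 h 37 °C dark; AlphaScreen readout.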
JMJD2A Tudor – inhibitors of human JMJD2A Tudor domain; O75164; AlphaScreen JMJD2A-Tudor / H3K4me3 peptide binding; Potency, µM (titrated, usually from 114 µM), for the others: at the highest dose activity change, negative = inhibition, usual class: inhibitors; 4.4% of 390,000 active; AID 504339; note: potency is the fitted concentration of half-maximal effect; % is set by controls: 0 for no effect and ±100 for the full control effect; nearly all actives have a fitted effect of over 50% in size
* = called active by the depositor; ? = inconclusive; / = not tested or not shown; [ ] = remark or other dose. Sampled rows, rich in hits. Any-hit rate of the full collection: about 10%. Unless noted, calls come from the whole dose curve; as a rule, active = well fitted inhibition curve with a large enough effect; inconclusive = small, poorly fitted or top-dose-only effect; inactive = no such curve, though single readings can be large or run the other way.

SMILES | CtBP-E1A inh | BAZ2B block | HP1b binding inh | G9a inh | Six1-Eya2 blk | JMJD2A Tudor
Cc1ccc(N(CC(=O)N=Nc2c(O)[nH]c3ccccc23)S(C)(=O)=O)c(C)c1 | -1.6 | -2.9% | -15.5% | -7.3% | 1.5 | ?
Cc1ccccc1Nc1nc(-c2sc(NC(=O)c3ccco3)nc2C)cs1 | -0.3 | ? | -18.3% | ? | -5.3 | ?
COc1cccc(Cn2ncc3c4sc(SC)cc4n(C)c3c2=O)c1 | / | / | / | / | / | 0.7%
NC(CCc1ccccc1)c1csc(Nc2ccccn2)n1 (stereo unspecified) | -83.0* | / | / | / | -73.2* | /
COc1ccc(C(=O)Cn2c(NCCCO)nc3ccccc32)cc1 | 0.8 | / | / | / | 11.3 | /
Cc1ccc(N2CCN(C(=O)c3cn(C)c4ccc(S(=O)(=O)N(C)C5CCCCC5)cc4c3=O)CC2C)cc1 (stereo unspecified) | / | / | 10.1% | 8.4%[59 µM] | / | -7.3%
CCCCn1nnc(NC(=O)c2ccco2)n1 | 3.6 | -3.2% | 48.3% | 10.9%[59 µM] | 26.9 | -25.4%
O=C(Cc1ccc(-n2cccc2)cc1)N1CCN(c2ccccc2F)CC1 | 0.2 | 50.1µM* | ? | 50.1µM* | ? | 35.5µM*
O=C(CNCC1CCCO1)N1CCCc2ccccc21 (stereo unspecified) | 1.2 | 56.2µM* | ? | ? | 6.7 | 3.98µM*
COc1ccc(-c2ccc(NC(=O)c3ccco3)cc2)nn1 | -6.2 | 9.1% | -7.9% | 39.8µM* | -2.4 | -21.3%
Cc1ccc(C)c(N2CCN(C(=O)c3cc(C)nc4c3c(C)nn4-c3ccccc3)CC2)c1 | / | 0.0%[57.1 µM] | 44.7% | -30.1%[59 µM] | / | -9.1%
COC(=O)c1c(-c2ccc(C)cc2)csc1NC(=S)NC(=O)c1cc(OC)cc(OC)c1 | -14.7 | ? | 17.6% | 25.1µM* | -2.1 | 0.0%
Cc1ccc(S(=O)(=O)NC(Cc2ccccc2)C(=O)O)cc1 (stereo unspecified) | 8.5 | -5.4% | 36.9% | -31.2% | 5.1 | 5.2%[57.1 µM]
Cc1ccc(C(=O)NC(=S)Nc2ccc3[nH]c(=O)[nH]c3c2)cc1 | -6.4 | 6.8% | 11.9% | 50.1µM* | -0.6 | ?
CC(=O)n1c2c(c3ccccc31)OC(N)=C(C#N)C2c1ccc(C(C)C)cc1 (stereo unspecified) | 8.1 | -38.6%[57.1 µM] | 9.8% | ? | -4.3 | -34.8%
C/C(=C/CCC(C)C1CCC2(C)C3CCC4C(C)(C)C(=O)CCC4(C)C3=CCC12C)C(=O)O (stereo unspecified) | / | 50.1µM* | / | 4.8%[59 µM] | / | /
O=C1C(Cl)=C(N2CCCCC2)C(=O)C(Cl)=C1c1cnc(N2CCCCC2)s1 | -1.6 | 44.7µM* | ? | 2.24µM* | -7.6 | 8.91µM*
CCCCOC(=O)C1CCCC(C)N1 (stereo unspecified) | -24.7 | -38.5% | -6.1% | 28.2µM* | 4.4 | 22.4µM*
CC(=O)C1=C(C)NC(SCC(=O)c2ccc(F)cc2)=C(C#N)C1CC(C)C (stereo unspecified) | 2.9 | -28.9% | 25.9% | 3.55µM* | 13.5 | 12.6µM*
CC(C)CC1=C/C(=C/c2ccc(-c3ccccc3)o2)C(=O)O1 | -12.1 | 44.7µM* | ? | 12.6µM* | ? | ?
O=C(CSc1n[nH]c(-c2ccccc2)n1)Nc1ccc(F)cc1F | 8.6 | -17.3% | 39.9% | 14.5% | -2.5 | -9.0%
COc1ccc(-c2ccc(C#N)c(SCC(=O)NCc3ccco3)n2)cc1OC | -1.0 | -24.9% | 38.6% | / | -5.4 | -3.1%
CC1(c2ccccc2)CC(C)(C)N2C(=O)C3(C(C#N)=C(N)Oc4cc(O)ccc43)c3cccc1c32 (stereo unspecified) | -18.9 | -37.6% | ? | -15.2%[59 µM] | -15.1 | ?
CC(=O)N/C(=C\c1ccc(C)o1)C(=O)NCc1ccccc1 | -3.7 | -1.5% | 42.7% | 70.8µM* | -5.1 | -28.3%
C=CCN(CC=C)c1nc2ccccc2nc1C(C#N)C(=O)OCCOC (stereo unspecified) | 1.5 | -31.4% | 35.5% | 50.1µM* | -7.1 | -20.1%
